In PubChem BioAssay (EPA / NIEHS) one finds outcome and AC50 data, which are given here for ten compounds.

A short description of assay [1]: CCTE_Shafer_MEA_acute_spike_number: CCTE's Neural Acute Assay for Total Number of Spikes, Shafer Lab (AID 2284008).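 On AC50: curve fitted for decrease in spike count so AC50 reflects inhibitors.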 In short, it runs like this:
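Rat primary cortical neurons on 48-well MEA plates, DIV 13 or 15, at 37 C. 40 min baseline then 40 min with compound (0.03-40 uM); spikes detected at 8x rms noise, expressed as percent change from baseline.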

Assay [2] is described as follows: CCTE_Shafer_MEA_acute_firing_rate_mean: CCTE's Neural Acute Assay for Mean Firing Rate, Shafer Lab (AID 2284009).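 Further: analyzed for loss of signal so actives lower firing rate relative to DMSO.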 In short, it runs like this:
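Primary rat cortical neurons on 16-electrode MEA wells were exposed on DIV 13 or 15 to compound (0.03-40 uM). Spike counts per recording time, averaged over electrodes, were compared between 40-min baseline and 40-min post-exposure recordings as percent change.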

Assay [3] is described as follows: CCTE_Harrill_HTTr_Viability_MCF7: CCTE's 6-hour Cell Viability Assessment for the High-Throughput Transcriptomics (HTTr) Platform, in MCF-7 cells cultured in DMEM + 10% fetal bovine serum, Harrill Lab (AID 2284010). In short, it runs like this:
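PI exclusion, high-content imaging; 8-pt dilution series, 6 h exposure; bidirectional fit vs DMSO (neg. ctrl/baseline); gain of signal = loss of membrane integrity.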

A short description of assay [4]: CCTE_Harrill_HTTr_Apoptosis_MCF7: CCTE's 6-hour Apoptosis Assessment for the High-Throughput Transcriptomics (HTTr) Platform, in MCF-7 cells cultured in DMEM + 10% fetal bovine serum, Harrill Lab (AID 2284011). In short, it runs like this:
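MCF-7 cells in DMEM + 10% FBS exposed 6 h to chemicals over an eight-point dilution series. Caspase-3/7 activation imaged by high-content CellEvent Green staining; fitted bidirectionally versus DMSO.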

Assay [5] is described as follows: CCTE_Harrill_HTTr_CellCount_MCF7: CCTE's Cell Proliferation Assessment for the High-Throughput Transcriptomics (HTTr) Platform, Harrill Lab (AID 2284012; active means hit-call score of the fitted dose curve at least 0.9, where 1 is the maximum;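 further: count of Hoechst-stained nuclei per well by high-content imaging in MCF-7 cells; cells exposed to compound for six hours; intended direction is loss of nuclei count meaning fewer cells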). In short, it runs like this: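 Readout: Hoechst nuclear count by high-content imaging. MCF-7, 8-point dilution series, 6 h exposure. Bidirectional fit vs DMSO baseline.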
Assay [6] can be described thus: CCTE_Shafer_MEA_acute_burst_duration_mean: CCTE's Neural Acute Assay for Mean Burst Duration, Shafer Lab (AID 2284014).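 Further: hits are decreases in mean burst duration relative to DMSO controls.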 The gist of the method: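 Mean burst duration was compared between a 40 min baseline and a 40 min recording in the presence of compound (0.03-40 uM, 37 C), giving percent change per well. Cultures were rat cortical neurons at DIV 13 or 15; wells needed ≥10 active electrodes.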

Assay [7] is described as follows: CCTE_Shafer_MEA_acute_per_burst_spike_number_mean: CCTE's Neural Acute Assay for Average Number of Spikes Per Burst, Shafer Lab (AID 2284015).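 Further: hits are decreases in mean spikes per burst versus baseline.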 In short, it runs like this:
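Rat primary cortical neurons on 48-well MEAs (DIV 13 or 15) were treated with 0.03-40 uM compound at 37 C. Mean spikes per burst over 40 min were recorded before and after exposure and expressed as percent change from baseline, relative to DMSO.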

Assay [8] in a line: CCTE_Shafer_MEA_acute_interburst_interval_mean: CCTE's Neural Acute Assay for Mean Interburst Interval, Shafer Lab (AID 2284016).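 Further: percent change of mean interburst interval versus each well's own pre-dose baseline; curves fitted for decrease in interburst interval relative to DMSO.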 The gist of the method:
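Rat primary cortical neurons on 48-well MEAs at DIV 13 or 15 were exposed acutely to 0.03-40 uM. Spikes detected at 8x rms noise, 37 C. Mean interburst interval from 40 min recordings expressed as percent change from 40 min pre-treatment baseline.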

Assay [9] is described as follows: CCTE_Shafer_MEA_acute_burst_percentage_mean: CCTE's Neural Acute Assay for Percentage of Spikes in a Burst, Shafer Lab (AID 2284017).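 On AC50: curve fitted for loss of signal so potency reflects decreased burst percentage.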 The gist of the method:
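Primary rat cortical neurons on 48-well MEA plates, treated on DIV 13 or 15 at 0.03-40 uM. Spikes detected at 8x rms noise at 37C; percent change from 40-min baseline to 40-min post-dose recording, fitted versus DMSO.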

Assay [10] can be described thus: CCTE_Shafer_MEA_acute_burst_percentage_std: CCTE's Neural Acute Assay for Standard Deviation of Burst Percentage, Shafer Lab (AID 2284018).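 Further: fitted in the negative direction so actives lower burst percentage SD.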 In short, it runs like this: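 Value is percent change from baseline in the across-electrode SD of spikes-in-bursts percentage, wells with >/= 10 active electrodes. Acute 40-min exposure to 0.03-40 uM on DIV 13 or 15 rat cortical cultures, recorded at 37 C after 40-min baseline.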

Assay [11] can be described thus: CCTE_Shafer_MEA_acute_per_network_burst_spike_number_mean: CCTE's Neural Acute Assay for Average Number of Spikes in a Network Burst, Shafer Lab (AID 2284019).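 On AC50: curve fitted for loss of signal so actives reduce spikes per network burst.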 In short, it runs like this:
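Percent change from baseline in mean spikes per network burst, spikes detected at 8x rms noise. Each compound at 0.03-40 uM in at least three wells of rat cortical cultures, recorded 40 min before and 40 min during exposure.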

The nature of assay [12]: CCTE_Shafer_MEA_acute_per_network_burst_spike_number_std: CCTE's Neural Acute Assay for Standard Deviation of Number of Spikes in a Network Burst, Shafer Lab (AID 2284020).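 Further: fitted for decrease in spike-number SD versus DMSO so actives lower it.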 The gist of the method: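 Endpoint: percent change from 40 min baseline in standard deviation of spikes per network burst, after 40 min compound exposure (0.03-40 uM, 37 C). Cortical rat neurons on MEA at DIV 13 or 15; spikes detected at 8x rms noise, 300-5000 Hz band-pass.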

The nature of assay [13]: CCTE_Shafer_MEA_acute_network_burst_percentage: CCTE's Neural Acute Assay for Percentage of Network Bursts, Shafer Lab (AID 2284022).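 Further: curves fitted for loss so actives lower network burst percentage.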 The gist of the method: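 Rat primary cortical neuron networks on 48-well MEA plates, DIV 13 or 15, treated acutely with compound (0.03-40 uM, at least three wells). Percent of spikes within network bursts compared between 40-min recordings before and during exposure at 37 C, expressed as percent change.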

Assay [14] can be described thus: CCTE_Shafer_MEA_acute_cross_correlation_area: CCTE's Neural Acute Assay for Area of Cross Correlation, Shafer Lab (AID 2284024).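 Further: curves fitted for loss of cross-correlation area so actives lower synchrony.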 In short, it runs like this: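 Rat primary cortical neurons on 48-well MEA, DIV 13 or 15; compounds 0.03-40 uM. Baseline and post-exposure 40 min recordings at 37 C; percent change in area under pooled inter-electrode cross-correlation near zero lag, relative to DMSO.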

Assay [15] in a line: CCTE_Shafer_MEA_acute_cross_correlation_HWHM: CCTE's Neural Acute Assay for Cross Correlation at Half Width at Half Maximum, Shafer Lab (AID 2284026).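 Further: percent change per well from pre-dose baseline in spike cross-correlogram half width; hits are a decrease in cross-correlogram half width relative to DMSO.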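 On outcome: spontaneous network firing of rat primary cortical neurons on multiwell microelectrode arrays.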 In short, it runs like this:
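Rat primary cortical neurons on 48-well MEA plates; 40-min baseline and 40-min post-exposure recordings at 37 C on DIV 13 or 15, compounds 0.03-40 uM. Spikes detected at 8x rms noise; percent change in cross-correlogram HWHM per well vs baseline.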

Assay [16] in a line: CCTE_Shafer_MEA_acute_synchrony_index: CCTE's Neural Acute Assay for Synchrony, Shafer Lab (AID 2284027).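 Further: network synchrony index of spontaneous spiking in primary rat cortical neurons on MEAs; fitted for loss of signal so actives lower synchrony relative to DMSO.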 The gist of the method: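 Rat cortical cultures, DIV 13/15; spikes detected at 8x rms noise, 300-5000 Hz band-pass. Compound 0.03-40 uM, ≥3 wells; 40-min pre- and post-exposure recordings, 37 C. Readout: % change in synchrony index; loss-of-signal fit vs DMSO.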
A short description of assay [17]: CCTE_Shafer_MEA_dev_firing_rate_mean: CCTE's Neural Network Formation Assay for Mean Firing Rate, Shafer Lab (AID 2284031). In short, it runs like this:
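Read-out: spike count/recording length, averaged over active electrodes, then AUC across days 5, 7, 9, 12. Rat cortical cultures on MEA; continuous 12-day exposure, media and treatment renewed DIV 5, 9; DMSO baseline.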

Assay [18] in a line: CCTE_Shafer_MEA_dev_per_burst_spike_percent: CCTE's Neural Network Formation Assay for Percent of Spikes in a Burst, Shafer Lab (AID 2284032).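 On AC50: fitted as a decrease in burst spike percentage below DMSO baseline.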 In short, it runs like this: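 Value is trapezoidal AUC over recordings on days 5, 7, 9 and 12 of the well-mean fraction of spikes falling in single-electrode bursts; rat cortical cultures exposed continuously from plating, treatment renewed DIV 5 and 9, fitted downward against DMSO.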

Assay [19] is described as follows: CCTE_Deisenroth_AIME_384WELL_CTox_Active: Cytotoxicity Assessment (CTOX) in CCTE's 384-well Estrogen Receptor Transactivation Assay with AIME metabolic competence (metabolism positive), Deisenroth Lab (AID 2284037; active means hit-call score of the fitted dose curve at least 0.9, where 1 is the maximum;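 further: chemicals first conditioned 2 h by alginate-bound induced rat liver S9 before cells; activity means signal loss indicating cell death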). In short, it runs like this:
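Cytotoxicity in VM7Luc4E2 breast cells, 24 hour, measured as protease-substrate fluorescence loss, after 2-hour metabolic conditioning with induced rat hepatic S9 in alginate microspheres. Concentrations 0.002 - 200 uM, 10 points, bidirectional fitting.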

Inconclusive results are not listed. The source made the active and inactive calls. How the source made its calls, unless noted: active means hit-call score of the fitted dose curve at least 0.9, where 1 is the maximum; inactive means score below 0.9.

As to `CS(=O)(=O)c1ccc(C(=O)C2C(=O)CCCC2=O)c(Cl)c1COCC(F)(F)F`, the compound was classed as inactive in assay [1], in assay [2], in assay [3], in assay [4], in assay [5] and in assay [6]. Also, the call in assay [7], in assay [8], in assay [9], in [10], in assay [11] and in assay [12] was inactive. Also, the call in assay [13], in assay [14], in assay [15], in [16], in assay [17] and in assay [18] was inactive.

As a reminder, the AC50 is the concentration at which the activity in the assay is half-maximal. In the case of `O=C(Cc1ccccc1)OCCc1ccccc1`, the AC50 in [1] and in assay [2] was 0.003 µM (active) each time. Moreover, the result in [3], in [4], in assay [5], in assay [6], in [7] and in assay [8] was inactive. In addition, the result in assay [9], in assay [10], in assay [11], in assay [12], in [13] and in assay [14] was inactive. Also, the call in assay [15] and in [16] was inactive.

For `OCC(c1ccc(Cl)cc1)c1ccc(Cl)cc1`, the outcome in assay [3] and in assay [4] was inactive.

As to `CC(C)[C@H](C(=O)OC(C#N)c1cccc(Oc2ccccc2)c1)c1ccc(OC(F)F)cc1` (stereo partly drawn), the outcome in assay [3] and in [4] was inactive.

In the case of `CCCCCCCCCCCCc1cccc(S(=O)(=O)O)c1`, the outcome in [1], in assay [2], in [3], in [6], in assay [7] and in assay [8] was inactive. Further, the compound was called inactive in assay [9], in [10], in assay [11], in assay [12], in assay [13] and in [14]. Further, the compound was classed as inactive in assay [15], in assay [16] and in assay [19].

Take `CCN(N=O)C(N)=O`: the result in assay [3] was inactive.

Regarding `CC1(C)[C@H](C(=O)O[C@H](C#N)c2cccc(Oc3ccccc3)c2)[C@@H]1/C=C(\Cl)C(F)(F)F`, the AC50 is 1.18 µM (active) in assay [1]; 1.18 µM (active) in assay [2]; 0.761 µM (active) in assay [6]; 0.679 µM (active) in [7]; 1.29 µM (active) in [8]; 0.841 µM (active) in [9]. Further, the AC50 was 0.553 µM (active) in [11]; 0.427 µM (active) in [12]; 0.551 µM (active) in [13]; 0.0359 µM (active) in assay [14]; 23.7 µM (active) in assay [15]; 0.45 µM (active) in assay [16]. In addition, in [18], the AC50 was 22.7 µM (active). Besides, the result in [3], in assay [4], in assay [5], in assay [10] and in [17] was inactive.

For the compound `Oc1c(Br)cc(Br)cc1Br`, the outcome in assay [3] and in assay [4] was inactive.

As for `Oc1cc(Cl)c(Cl)cc1Cl`, the AC50 in assay [1] is 36.3 µM (active); in assay [2], 34.2 µM (active); in assay [9], 36.5 µM (active); in assay [10], 32.6 µM (active); in assay [15] it was 30.2 µM (active); in [16], 30.5 µM (active). Besides, the AC50 in [19] was 100 µM (active). For the same compound, the result in assay [3], in [4], in assay [5], in [6], in [7] and in [8] was inactive. Also, the compound was called inactive in [11], in [12], in [13] and in assay [14].

For the compound `C=CCN=C=S`, the outcome in assay [3] and in [4] was inactive.
